Only some compounds are listed: those with a hit (about 3.4% of all), similar ones and a draw of the others.
Env fusion inh: HIV envelope-mediated fusion inhibition. HeLa-JRFL Env/CEM21 cell fusion, luciferase. inhibition, % at 12.3 µM. 360,000 tested, 1.1% active;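 active = mean replicate inhibition score of at least 50 and every replicate individually at or above 50; inconclusive = only one of the two criteria met; inactive = mean below 50 and not all replicates reaching 50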;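 note: 0% = plate neutral controls and 100% = maraviroc near 300 nM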
Wnt bcat act: Wnt/beta-catenin pathway activation | Wnt/beta-catenin reporter cell assay, activator, plate reader | activation, % at 9.35 µM | 300,000 tested, 1.2% active; in the data active = activation above about 30%, passing the limit was not always enough; inconclusive = no clear call, values can overlap the other calls;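 note: 0% = neutral control wells and 100% = positive control wells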
miR122 inh: inhibitors of miR-122 in Huh7 cells | Huh7 miR-122 Renilla luciferase sensor, 48 h; neutral wells = 0, positive control = 100 | activation (reporter increase), % at 12.5 µM | 340,000 tested, 0.3% active | AID 602342;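 active = mean replicate activation score at least 90 and every replicate individually at or above 90; inconclusive = only one of the two criteria met; inactive = neither criterion met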;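 note: higher luciferase means less miR-122 activity so hits act as miR-122 inhibitors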
esBAF inh: blocks esBAF chromatin remodeling in mouse ES cells; 350,000 tested, 2% active; Bmi1-luciferase knock-in reporter, 24 h; 100% = twice the neutral-well signal; reporter increase, % at 12.5 µM; in the data active = activation above about 40%; inconclusive = no clear call, values can overlap the other calls;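 note: 0% = median of the plate's neutral control wells and 100% = double that signal; a rise in the Bmi1 reporter signal indicates esBAF inhibition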
MITF TRPM1 HTS: MITF TRPM1 promoter activation in melanoma cells; 300,000 tested, 0.75% active; activation, % at 12.5 µM; SK-MEL-5 TRPM1-promoter luciferase, 24 h; % of positive control, neutral wells = 0;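 active = mean activation of at least 80% with every replicate also reaching 80%; inconclusive = mean reaches 80% but some replicate falls short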;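 note: 0% = neutral control wells and 100% = parthenolide positive control wells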
Active calls of the source: *; ? = inconclusive; . = no result given; ! = not active in a repeat; [ ] = dose if it differs, or a comment.

SMILES	Env fusion inh	Wnt bcat act	miR122 inh	esBAF inh	MITF TRPM1 HTS
O=C(C[C@H]1CC[C@@H]2[C@H](COC[C@H](O)CN2C(=O)c2ccccc2)O1)NCCCN1CCOCC1	-13.2[16.7 µM]	.	0.6[16.7 µM]	2.1	.
CCOc1ccc(C(=O)Nc2ccc(Cl)cn2)cc1Cl	-221.9	?	-6.5	131.8*	103.0*
CC(C)(C)S(=O)(=O)c1cnc(N2CCCCC2)nc1N	-10.6	8.2	.	.	8.3
CC(C)NC(=O)N(C)C[C@@H]1OCCCC[C@H](C)Oc2ccc(NC(=O)Nc3ccc4c(c3)OCO4)cc2C(=O)N([C@H](C)CO)C[C@@H]1C	27.6[16.7 µM]	.	-10.3[16.7 µM]	48.5*	.
C[C@@H]1CN([C@@H](C)CO)C(=O)c2cccc(NC(=O)NC3CCCCC3)c2O[C@@H]1CN(C)Cc1ccc(C(F)(F)F)cc1	15.0[16.7 µM]	.	8.4[16.7 µM]	5.9	.
O=C(C[C@H]1C[C@@H]2c3cc(NC(=O)CC4CC4)ccc3O[C@@H]2[C@H](CO)O1)NCc1ccccc1F	.	.	-0.4[16.7 µM]	-4.5	.
CO[C@@H]1CN(C)C(=O)c2ccc(NC(=O)C3CCCC3)cc2OC[C@H](C)N(CC2CC2)C[C@H]1C	.	.	.	0.9	.
Cc1ccccc1Nc1c(-c2ccc(N3CCOCC3)cc2)nc2ncccn12	-9.6	7.6	-3.8	53.3*	8.0
C[C@H]1CN([C@@H](C)CO)C(=O)c2cc(NC(=O)C3CC3)ccc2O[C@H]1CN(C)Cc1ccc(C(F)(F)F)cc1	-6.4[16.7 µM]	.	-0.4[16.7 µM]	0.9	.
Cc1ccc(NC(=O)c2scc3c2CCCC3)cc1	.	14.6	.	.	115.1*
O=[N+]([O-])c1ccc(C2CCCC/C2=N/OCc2ccccc2F)c([N+](=O)[O-])c1 (centres undefined)	.	-0.5	6.7	-9.9	.
CC1CCC(NC(=O)c2ccc(NC(=O)CC3SC(N4CCCC4)=NC3=O)cc2)CC1 (centres undefined)	-45.5	27.7	-0.9	65.8*	76.1
C[C@@H]1CCCCO[C@@H](CN(C)C(=O)Cc2ccccc2)[C@H](C)CN([C@@H](C)CO)C(=O)c2cc(NC(=O)Nc3cccc4ccccc34)ccc2O1	-16.8[16.7 µM]	.	-13.2[16.7 µM]	9.3	.
Cc1cccc(Nc2nnc(SCC(=O)c3c(N)n(C4CC4)c(=O)[nH]c3=O)s2)c1	-3.1	0.9	.	-1.8	9.2
O=C(NCC1CCCO1)Nc1ccc(Cl)cc1 (centres undefined)	.	-0.6	-1.2	45.4*	42.6
CC(C)NC(=O)N(C)C[C@@H]1Oc2ncc(-c3ccccc3F)cc2C(=O)N([C@H](C)CO)C[C@@H]1C	-11.0[16.7 µM]	.	-10.4[16.7 µM]	7.3	.
Cc1ccc(C(=O)Nc2nc3ccccc3[nH]2)cc1	-77.0	-4.6	52.9	-76.6	-72.4
CN1C(=O)c2cc(NC(=O)NCc3ccccc3)ccc2OC[C@H]2O[C@H](CC(=O)O)CC[C@H]21	-7.2[16.7 µM]	.	5.8[16.7 µM]	-3.2	.
O=C(Nc1ccc(S(=O)(=O)Nc2ncccn2)cc1)c1ccc(F)c(S(=O)(=O)N2CCOCC2)c1	-5.0	-2.0	-0.3	0.3	-1.5
Cc1noc(C)c1NC(=O)N[C@@H]1CC[C@H](CC(=O)NCCCN(C)C)O[C@H]1CO	-3.9[16.7 µM]	.	-5.5[16.7 µM]	-3.5	.
CCOC(=O)C1CCN(c2ccc(Cl)nn2)CC1	-8.5	0.7	.	.	4.8
CC1(C)CC(=O)C=C(c2cccc3c2oc2ccccc23)C1	72.5*	8.9	-8.0	23.6	13.6
Cc1ccccc1C(=O)NC(=S)Nc1ncccn1	-11.2	2.7	-6.7	46.7*	39.3
O=C(CS(=O)(=O)c1ccccc1)Nc1nc2ccccc2s1	-14.3	10.9	5.1	40.9*	3.9
COCC(=O)Nc1ccc2c(c1)C(=O)N(C)[C@@H]1CC[C@H](CC(=O)Nc3ccccc3)O[C@H]1CO2	7.3[16.7 µM]	.	-5.2[16.7 µM]	-1.4	.
SMILES	Env fusion inh	Wnt bcat act	miR122 inh	esBAF inh	MITF TRPM1 HTS
O=C(Nc1ccccc1N1CCN(C(=O)c2ccccc2)CC1)c1ccc(Br)o1	69.1*	-14.8	2.6	-9.9	-3.6
CC(=O)N(C)C[C@@H]1Oc2cc(C3=CCCCC3)ccc2S(=O)(=O)N([C@@H](C)CO)C[C@@H]1C	13.2[16.7 µM]	.	-2.0[16.7 µM]	.	.
O=C(/C=C/NNC(=O)c1ccccc1O)c1ccccc1	14.4	-0.1	.	61.1*	0.3
COc1cc(NS(=O)(=O)c2csc(C(N)=O)c2)cc(OC)c1	23.0	2.6	99.3*	-0.3	-14.4
O=C(O)CSc1nnnn1-c1ccc2c(c1)OCCO2	33.8	2.9	-0.6	-2.1	.
CNC[C@@H]1Oc2ccc(NS(C)(=O)=O)cc2CC(=O)N([C@H](C)CO)C[C@H]1C	64.9*[16.7 µM]	.	-0.9[16.7 µM]	0.4	.
C[C@@H]1CCCCO[C@@H](CN(C)S(=O)(=O)c2cccs2)[C@H](C)CN([C@@H](C)CO)C(=O)c2cc(NC(=O)Nc3ccc(C(F)(F)F)cc3)ccc2O1	26.0[16.7 µM]	.	-10.2[16.7 µM]	10.7	.
